Hits are enriched below; roughly 4.8% of the tested compounds scored in any of these assays.
ATXN2 expr inh – inhibitors of ATXN2 expression | Potency, µM (top dose mostly 57 µM), hits mostly inhibitors | HEK-293 ATXN2-luciferase reporter, luminescence, 24 h | AID 1745845 | 360,000 tested, 0.72% active; further: nearly all actives have a fitted effect of over 55% in size
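ATXN2-luciferase reporter cells (luciferase flanked by upstream and downstream ATXN2 gene portions) were treated 24 h at 37 °C with compounds at up to 57 uM. SteadyGlo luminescence gave expression; GF-AFC fluorescence gave viability.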
USP1-UAF1 inh – USP1/UAF1 (human) deubiquitinase inhibition | O94782 | recombinant USP1/UAF1, Ub-Rhodamine cleavage fluorescence | Potency, µM (titrated, usually from 57.1 µM), usual class: inhibitors | 390,000 tested, 0.23% active; further: nearly all actives have a fitted effect of over 60% in size
Target sequence (O94782 whole entry, looked up): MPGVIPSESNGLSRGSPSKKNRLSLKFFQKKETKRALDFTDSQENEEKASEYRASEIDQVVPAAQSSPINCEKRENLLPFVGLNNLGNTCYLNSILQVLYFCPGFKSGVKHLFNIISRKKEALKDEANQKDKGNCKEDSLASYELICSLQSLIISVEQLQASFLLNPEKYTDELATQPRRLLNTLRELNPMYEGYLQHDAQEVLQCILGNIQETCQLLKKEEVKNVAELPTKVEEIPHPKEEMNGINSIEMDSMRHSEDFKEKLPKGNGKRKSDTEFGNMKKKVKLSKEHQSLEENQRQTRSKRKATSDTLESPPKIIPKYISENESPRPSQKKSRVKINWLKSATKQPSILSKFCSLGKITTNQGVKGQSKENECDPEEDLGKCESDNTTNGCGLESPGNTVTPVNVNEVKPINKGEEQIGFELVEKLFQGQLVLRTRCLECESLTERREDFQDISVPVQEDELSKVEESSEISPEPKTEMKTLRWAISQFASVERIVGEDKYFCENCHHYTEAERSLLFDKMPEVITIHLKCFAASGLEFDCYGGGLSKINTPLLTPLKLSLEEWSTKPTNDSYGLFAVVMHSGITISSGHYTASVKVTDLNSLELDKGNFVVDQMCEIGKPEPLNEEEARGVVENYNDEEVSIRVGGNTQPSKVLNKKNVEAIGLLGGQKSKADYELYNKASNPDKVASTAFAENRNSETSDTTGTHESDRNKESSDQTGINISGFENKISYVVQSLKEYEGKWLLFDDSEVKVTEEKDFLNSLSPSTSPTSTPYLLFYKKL
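Step one: compound is pinned into 1nM USP1/UAF1 in HEPES pH 7.8 buffer with TCEP. Step two: 15 min room-temperature incubation. Step three: Ub-Rho (150nM final) starts cleavage, tracked by fluorescence over six one-minute reads.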
IL1B secr inh – blocks inflammasome-driven IL-1 beta release; activity change, % at 57.5 µM; AID 743279; THP-1 LPS/ATP IL-1B secretion, AlphaLISA, 16 h; stronger effect = lower value; 360,000 tested, 4.7% active; in the data active means activity change below about -50%; inconclusive means mostly about -30% to -49%
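THP-1 cells pretreated 1 hr with compounds (up to 57.5 uM final), then stimulated with LPS (250 ng/mL final) plus ATP (1.25 mM final); secreted IL-1B measured by AlphaLISA after 16 hr, decreased signal indicating inhibition.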
USP2a inh – inhibitors of human ubiquitin-specific protease USP2a. O75604. USP2 core, Ub-CHOP2 coupled fluorogenic reporter, 485/531. Potency, µM (highest dose often 38.3 µM), usual class: inhibitors. 330,000 tested, 0.01% active. AID 463254
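Deubiquitinase activity read as fluorescence (485/531 nm) after Ub-CHOP2 cleavage activates the enterokinase reporter on its substrate; USP2 core 10nM, Ub-CHOP2 and substrate 25nM each, 30min compound preincubation then 60min RT; data normalized to NEM, curves fitted.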
S2 tox – viability counter-screen for ATXN expression inhibitors; S2 cells (HEK-293 line with an ATXN2-luciferase reporter) viability, CellTiter-Fluor protease fluorescence, 24 h; Potency, µM (highest dose often 56.7 µM), usual class: cytotoxic; 400,000 tested, 0.49% active; AID 651635; further: nearly all actives have a fitted effect of over 40% in size
Hits are given with their value; n = inactive; u = inconclusive; x = no result given. Unless noted, the call rests on the fitted dose curve; in most records, active means well fitted curve in the direction sought with a large enough effect; inconclusive means small, poorly fitted or top-dose-only effect, or another doubt; inactive means no such curve, though single readings can be large; an effect the other way counts as inactive or inconclusive.

SMILES	ATXN2 expr inh	USP1-UAF1 inh	IL1B secr inh	USP2a inh	S2 tox
Cc1ccc2cc(CN(CC3CCCO3)C(=O)NC3CCCCC3)c(=O)[nH]c2c1C (centres undefined)	n	n	n	n	n
Cc1ccc(/C=N/Nc2ccc(C(=O)O)cc2)s1	0.95µM	n	n	n	n
COc1ccc(CN(C(=O)Cc2c[nH]c3ccccc23)C(C(=O)NC2CCCCC2)c2ccc(C)o2)cc1 (centres undefined)	x	n	-59	n	x
[O-][n+]1onc2c1CCc1c-2nn(-c2ccccc2Cl)[n+]1[O-]	28µM	n	-74	n	u
CN(C)CCNc1ccc(CO)c2sc3ccc(O)cc3c(=O)c12	2.67µM	n	-100.4	x	18.9µM
CC1CCN(c2nc(-c3cccnc3)nc3scc(-c4ccccc4)c23)CC1	n	n	n	n	n
COc1cccc(Oc2ccc(C(F)(F)F)cc2N)c1	n	n	-69.5	n	n
O=C(CSc1nc(Nc2ccccc2)nc(N2CCOCC2)n1)N1CCc2ccccc21	n	n	n	n	n
Cc1ccc2c(C)c(C(=O)N3CCN(Cc4ccc5c(c4)OCO5)CC3)oc2c1C	n	n	-78	n	n
Cc1cc(C)n(CCCN2CCC(C(=O)Nc3cccc(-c4cccc(F)c4)c3)CC2)n1	u	n	-65.4	n	u
CN1CCc2c(sc(NC(=O)c3ccc(S(=O)(=O)N4CCCCCC4)cc3)c2C(N)=O)C1	u	u	-96	n	x
COc1cc(CNC(=O)Nc2nc(C(N)Cc3ccc(C(F)(F)F)cc3)cs2)cc(OC)c1OC (centres undefined)	u	x	-59	x	u
COc1ccc(S(=O)(=O)NCc2ccc3c(c2)CCN3C(=O)c2ccc(C)cc2)cc1Cl	x	n	x	x	x
N[C@@]1(C(=O)O)CS(=O)(=O)[C@H]2[C@H](C(=O)O)[C@H]21	n	x	x	x	x
NC(=O)c1nsc(C(=O)N(c2cccc(F)c2)C(C(=O)NC2CCCC2)c2ccc(O)cc2)c1N (centres undefined)	n	n	n	n	n
CCOC(=O)C1(CCOc2ccccc2)CCN(Cc2ccc(COC)o2)CC1	n	n	-57	n	n
CC(C)n1cnc2c(Nc3ccc(C(=O)O)cc3)nc(Cl)nc21	n	u	n	n	n
N#CC(c1ccc(Cl)cc1)c1c(Cl)cc(-n2ncc(=O)[nH]c2=O)cc1Cl (centres undefined)	n	x	x	x	x
CCCCC(=O)NC(c1ccccc1Cl)c1c(O)ccc2ccccc12 (centres undefined)	n	n	-89	n	n
CC(C)(C)NCC(O)(c1ccc(Cl)cc1)c1ccc(Cl)cc1	u	n	n	n	u
COc1ccc(N(CC(=O)Nc2cccc(C)c2)S(=O)(=O)c2c(C)n[nH]c2C)cc1	n	n	n	n	n
CCn1c(=N)n(CC(O)COc2ccccc2)c2ccccc21 (centres undefined)	n	u	x	x	n
Cc1cc(C)c2nc(NC(=O)c3ccc(OCC4CCCO4)cc3)sc2c1 (centres undefined)	x	n	n	n	u
CCc1nc2ccccc2c(C(=O)OCC(=O)Nc2ccc(S(=O)(=O)N3CCOCC3)cc2)c1C	n	n	n	n	n
COc1ccc(CCN(Cc2cc3cccc(C)c3[nH]c2=O)C(=O)NC2CCCCC2)cc1OC	n	n	-68	n	u
SMILES	ATXN2 expr inh	USP1-UAF1 inh	IL1B secr inh	USP2a inh	S2 tox
O=C(/C=C/c1ccnc2ccccc12)c1cccs1	n	u	-117.5	n	u
COc1ccccc1OCCCn1c(C2CC(=O)N(c3ccc(F)cc3)C2)nc2ccccc21 (centres undefined)	n	n	x	x	n
CN(C)C(CNC(=O)c1cccc(S(=O)(=O)N2CCN(c3ccc(F)cc3)CC2)c1)c1ccccc1 (centres undefined)	u	n	-74	x	n
Cc1nn2c(=O)cc(COC(=O)c3ccc(NC(=O)CCc4ccccc4)cc3)nc2s1	x	n	x	x	x
O=C(C[n+]1cc(-c2ccccc2)n2c1CCCCC2)c1ccc(Br)cc1	n	n	-76.9	n	n
N=c1n(CCCOc2ccccc2Cl)c2ccccc2n1CC(N)=O	u	n	-102	n	n
O=C(c1cn[nH]c1)N1CCc2c([nH]c3ccccc23)C1c1c(F)cccc1Cl (centres undefined)	n	n	-53	n	n
CC1(C)C(=O)C=CC(=O)C(C)(C)C(=O)C=CC(=O)C(C)(C)C2=CC=C(O2)C(C)(C)C(=O)C=CC1=O	25µM	n	-97	x	x
CCOc1ccc(Cl)cc1-c1cc(C(=O)Nc2ccc(F)cc2)[nH]n1	u	x	n	x	u
O=C(N/N=C/c1ccccn1)c1ccc(N/N=C/c2ccccn2)cc1	n	n	n	n	n
CCOC(=O)c1cnc2ccc(OCC)cc2c1N1CCN(c2ccccc2OC)CC1	n	n	-55	n	u

Source: PubChem BioAssay (National Center for Advancing Translational Sciences (NCATS))
